IEC-6 tox = IEC-6 cytotoxicity, counter-screen for KLF5 inhibitors. luminescence viability. inhibition, % at 5 µM. 290,000 compounds, 0.78% hits. AID 1825
KLF5 inh = suppresses KLF5 promoter-driven expression. inhibition, % at 5 µM. DLD-1 KLF5 promoter-luciferase reporter, luminescence. AID 1700. 290,000 compounds, 0.23% hits;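 active = inhibition above a per-plate limit of that plate's mean compound inhibition plus 3 SD, cut at about 60% in these data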;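 also: higher means less KLF5 promoter-driven luciferase light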
Ba/F3 V617F tox = reduce viability of Ba/F3 cells dependent on JAK2V617F; inhibition, % at 5.6 µM; AID 1446; Ba/F3 EpoR-JAK2V617F viability, ATP luminescence; 220,000 compounds, 1.1% hits;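 active = inhibition above the campaign mean plus 3 SD over all tested compounds, cut at about 24% in these data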;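 also: cytokine-independent growth of Ba/F3 cells driven by EpoR plus mutant JAK2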
BaF3 tox = parental Ba/F3 viability inhibition as JAK2V617F counter-screen. inhibition, % at 5.6 µM. 220,000 compounds, 1.1% hits. CellTiter-Glo ATP luminescence;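 active = inhibition above a per-campaign cutoff, the mean inhibition of all tested compounds plus 3 SD, cut at about 27% in these data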
APP transl inh = APP translation inhibition | SH-SY5Y APP 5'UTR-luciferase reporter, luminescence | inhibition, % at 2 µM | AID 1285 | 190,000 compounds, 0.82% hits;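 active = inhibition above a set limit, derived from the sample mean plus 3 SD, cut at about 45% in these data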
IEC-6 cytotox cf = confirmation of cytotoxic compounds in rat IEC-6 intestinal epithelial cells | shares compounds with IEC-6 tox | inhibition, % at 5 µM | AID 1907 | IEC-6 rat intestinal epithelial viability, luminescence | 1,900 compounds, 63% hits
Large screens that a line does not name were inactive (follow-up assays come after a bar, where shown). This is a sample that favours compounds with a hit; in the whole collection about 1.9% have one here. Rule as the data show it, unless noted: active = inhibition above about 22%; inactive = the rest.

CCNc1nc2c(c(=O)n(C)c(=O)n2C)n1Cc1ccc(Cl)cc1	none (no result: Ba/F3 V617F tox, BaF3 tox, APP transl inh)
CC1=CC(C)(C)N(S(=O)(=O)c2ccc(C)cc2)c2cc(C)ccc21	IEC-6 tox 92, Ba/F3 V617F tox 82, BaF3 tox 85, APP transl inh 96 | IEC-6 cytotox cf 61
NC(N)=Nc1ccc(N=C(N)N)cc1	IEC-6 tox 97 (no result: APP transl inh) | IEC-6 cytotox cf 98
CC1(C)CC(=O)N(Cc2ccccc2)C(=O)C1	none
CCOc1ccc(S(=O)(=O)NCc2cccnc2)cc1NC(=O)c1ccccc1F	IEC-6 tox 33 (no result: Ba/F3 V617F tox, BaF3 tox, APP transl inh) | IEC-6 cytotox cf inactive
Cc1cccc(NC(=O)Nc2ccc3c(c2)CCC3)c1	IEC-6 tox 90 (no result: Ba/F3 V617F tox, BaF3 tox, APP transl inh) | IEC-6 cytotox cf inactive
CCCCn1c(SCc2c(C)noc2C)nc2cc(S(N)(=O)=O)ccc21	IEC-6 tox 30.3, Ba/F3 V617F tox 68.2, BaF3 tox 62.3 | IEC-6 cytotox cf inactive
O=C(CSc1cccc[n+]1[O-])c1cc(Cl)ccc1Cl	IEC-6 tox 28 | IEC-6 cytotox cf inactive
Cc1cc(C)c2nc(/N=C(\N)NC(=O)c3ccccc3)nc(C)c2c1	none (no result: APP transl inh)
O=C(O)CSc1cccc[n+]1[O-]	none
COc1ccc(/C=N\NC(=O)c2sccc2C)cc1Cn1nc(C)cc1C	IEC-6 tox 45.5 (no result: Ba/F3 V617F tox, BaF3 tox, APP transl inh) | IEC-6 cytotox cf 24.5
CCCC(=O)Nc1nc2ccc(S(=O)(=O)N3CCCCC3)cc2s1	IEC-6 tox 54, Ba/F3 V617F tox 80, BaF3 tox 79, APP transl inh 79 | IEC-6 cytotox cf 59
CC(=O)c1ccc(Nc2cc(C)nc3c(C)cccc23)cc1	IEC-6 tox 80.6, Ba/F3 V617F tox 76.6, BaF3 tox 76.5, APP transl inh 87.2 | IEC-6 cytotox cf 59.7
COc1ccc(C2C(C#N)=C(/N=C/N3CCN(C)CC3)OC3=C2C(=O)CC(C)(C)C3)cc1 (centres undefined)	none
N#CC1=C2SCN(c3ccccc3)CN2C(=O)CC1c1c(Cl)cccc1Cl (centres undefined)	none
CCc1n[n+](CC(=O)c2ccccc2)c(N)s1	none
COc1ccccc1NC(=O)N1CCC(c2nc3cc(C)c(C)cc3[nH]2)CC1	IEC-6 tox 82, Ba/F3 V617F tox 83, BaF3 tox 81, APP transl inh 58 | IEC-6 cytotox cf 59
COc1cnc(-c2ccccc2)nc1Oc1ccc(Cl)cc1C	none
Cc1cc(NC(c2ccc(Cl)cc2)c2ccc3cccnc3c2O)no1 (centres undefined)	IEC-6 tox 39, BaF3 tox 55, APP transl inh 79 | IEC-6 cytotox cf 72
COc1c(Cl)cnn(-c2ccccc2)c1=O	none
C=CCn1cc(C(=O)NCCOC)c(=O)c2cc(S(=O)(=O)N3CCCCCC3)ccc21	IEC-6 tox 24.1 (no result: Ba/F3 V617F tox, BaF3 tox, APP transl inh) | IEC-6 cytotox cf inactive
CC(C)OC(=O)C(=O)NNc1ccccc1	none
Cc1ccc2oc(C(=O)NCc3ccc(S(N)(=O)=O)cc3)cc(=O)c2c1	none (no result: Ba/F3 V617F tox, BaF3 tox, APP transl inh)
Cc1cc(NC(=O)CSc2nc3ccccc3c(=O)n2C2CCCC2)no1	IEC-6 tox 63 | IEC-6 cytotox cf 56
COCCOC(=O)c1[nH]c2c(c1C)C(=O)CC(c1ccc(N(C)C)cc1)C2 (centres undefined)	none
COc1ccc2oc(-c3ccccc3[N+](=O)[O-])cc(=O)c2c1	IEC-6 tox 44.1, Ba/F3 V617F tox 65.3, BaF3 tox 53.0 | IEC-6 cytotox cf 47.7
O=C(CN1CCOCC1)Nc1nc(-c2ccccc2Cl)cs1	none (no result: Ba/F3 V617F tox, BaF3 tox, APP transl inh)
O=C(CCc1ccccc1)Nc1ccncc1	none
CCC(Sc1nc2ccccc2c(=O)[nH]1)C(=O)O (centres undefined)	none
Cc1ccc(N=Cc2c(O)c3ccccc3oc2=O)cc1F	none (no result: Ba/F3 V617F tox, BaF3 tox, APP transl inh)
Brc1ccccc1C1=Nn2c(nnc2-c2ccccc2)SC1	IEC-6 tox 27.3, Ba/F3 V617F tox 36.9, BaF3 tox 32.0 | IEC-6 cytotox cf inactive
CC(=O)Nc1ccc(-c2ccnc(-c3ccc(NC(C)=O)cc3)n2)cc1	none
c1ccc(COc2ccc(CNCc3cccnc3)cc2)cc1	none
Clc1cccc(Cl)c1/C=C/c1ccn[nH]1	IEC-6 tox 27 (no result: Ba/F3 V617F tox, BaF3 tox, APP transl inh) | IEC-6 cytotox cf inactive
COC(=O)c1[nH]c2c(c1C)C(=O)CC(c1cccs1)C2 (centres undefined)	IEC-6 tox 84, Ba/F3 V617F tox 79, BaF3 tox 82, APP transl inh 95 | IEC-6 cytotox cf 50
NNC(=O)c1[nH]c(-c2ccccc2)cc1-c1ccccc1	IEC-6 tox 28 (no result: Ba/F3 V617F tox, BaF3 tox, APP transl inh) | IEC-6 cytotox cf inactive
O=c1cc(CSc2ccc(Cl)cc2)nc(-c2ccccn2)[nH]1	IEC-6 tox 87 (no result: Ba/F3 V617F tox, BaF3 tox, APP transl inh) | IEC-6 cytotox cf 55

Source: PubChem (several laboratories)
